In PubChem BioAssay:
“And” between values parts separate entries of the source, which are not always exact repeats. Identical values can stand only once. The source made the active and inactive calls.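 The calls were made as follows, unless noted: active = normalized viability below 100% at a tested concentration; inactive = the rest.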

How the values were obtained:
[1] = target: 6-phosphogluconate dehydrogenase, decarboxylating (Homo sapiens) (UniProt P52209); assay: inhibition of human phosphogluconate dehydrogenase – biochemical, recombinant enzyme, NADPH absorbance, primary screen (AID 1159550;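 active = at least 20% inhibition of 6-phosphogluconate dehydrogenase activity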); conditions: recombinant 6PGD, NADPH absorbance 341 nm; at 10 µM; stronger effect = higher value
Chain of 6-phosphogluconate dehydrogenase, decarboxylating (Homo sapiens) (P52209 whole entry, looked up): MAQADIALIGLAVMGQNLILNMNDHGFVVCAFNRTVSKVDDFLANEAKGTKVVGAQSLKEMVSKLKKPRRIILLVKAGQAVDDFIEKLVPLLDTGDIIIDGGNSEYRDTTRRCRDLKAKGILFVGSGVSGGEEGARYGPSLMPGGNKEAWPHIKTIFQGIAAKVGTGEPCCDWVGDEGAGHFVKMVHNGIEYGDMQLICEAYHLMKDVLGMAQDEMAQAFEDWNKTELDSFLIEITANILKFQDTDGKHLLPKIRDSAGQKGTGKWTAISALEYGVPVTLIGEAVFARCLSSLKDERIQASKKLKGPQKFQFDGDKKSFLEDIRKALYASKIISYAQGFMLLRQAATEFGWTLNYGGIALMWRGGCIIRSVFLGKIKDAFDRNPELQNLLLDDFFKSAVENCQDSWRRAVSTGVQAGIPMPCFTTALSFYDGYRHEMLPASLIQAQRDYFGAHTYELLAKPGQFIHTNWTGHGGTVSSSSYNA

[2] = signal quenchers or enhancers, Cy5 substrate/SSB – biochemical, NIH Clinical Collection, E. coli SSB, artefact control for HCV NS3 helicase inhibitor project (AID 743268; call rule not given here); conditions: Cy5-oligo bound E. coli SSB, fluorescence interference
[3] = tested on: Hepatitis C virus NS3 helicase; assay: blockers of NS3h binding to DNA – biochemical, fluorescence polarization, NIH Clinical Collection, primary screen (AID 743270; call rule not given here); conditions: NS3 helicase binding to Cy5-dT15 DNA, stronger effect = higher value, concentration not given here
[4] = target: Single-stranded DNA-binding protein (Escherichia coli (strain K12)) (UniProt P0AGE0); assay: SSB-ssDNA binding inhibitors – biochemical, fluorescence polarization, NIH Clinical Collection, counter-screen for HCV NS3 helicase inhibitor project (AID 743271; in the data active = inhibition above about 28%); conditions: E. coli SSB-DNA binding, stronger effect = higher value, concentration not given here
[5] = compounds distorting NS3 helicase fluorescence signal – biochemical, NIH Clinical Collection, artefact control for HCV NS3 helicase inhibitor project (AID 743272; call rule not given here;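 also: HCV NS3 helicase with a Cy5 labelled single stranded DNA probe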); conditions: fluorescence interference counterscreen, HCV NS3 helicase assay; stronger effect = lower value
[6] = modulation of C. elegans fzo-1 (AID 1259413; call rule not given here;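 also: fzo-1 mutant C. elegans worms in liquid wells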); conditions: C. elegans fzo-1 modulator screen, mean read-out; stronger effect = higher value
[7] = EMT-state selective cytotoxicity in co-culture – imaging, PC-3E GFP, TEM4-18 mCherry, primary screen (AID 1345086;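 active = compounds killing one labelled cell type while sparing the other, by normalised counts and ratio limits, not self-fluorescent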;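 as to all read-outs here: cells exposed to compound for 72 h before imaging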;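 as to red/green cell ratio (normalised): normalised mesenchymal count divided by normalised epithelial count so high means epithelial killing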); conditions: PC-3E GFP / TEM4-18 mCherry co-culture, imaging cell counts, at 1 µM; for red/green cell ratio (normalised): actives lie on both sides, counts scaled to control wells, 1 = unselective
[8] = MELAS cybrid and Rieske KO viability enhancers – cell-based, MELAS cybrids, Rieske KO mouse fibroblasts, CellTiter-Glo, primary screen (AID 1508586;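 active = mean z-score across replicates of 1.96 or higher in either the MELAS or the Rieske mutant cell line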;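 also: z relative to plate mean and SD of compound and empty wells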); conditions: low glucose
[9] = drug combination growth inhibition, ovarian cancer – cell-based, oncology-focused library, rucaparib conditional, profiling panel (AID 1508598); conditions: patient-derived ovarian cancer cells, CellTiter-Glo viability, 144 h, stronger effect = lower value
[10] = target: Mitogen-activated protein kinase 7 (Homo sapiens) (UniProt Q13164); assay: Gal4-ERK5 driven luciferase induction – cell-based, HTS, primary screen (AID 1508626;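 active = luciferase signal above three times the same-plate solvent-only control wells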;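 also: luciferase driven by Gal4-ERK5 fusion binding five Gal4 sites before minimal TATA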); conditions: HeLa Gal4-ERK5 transactivation, 18 h, at 5 µM, stronger effect = higher value
Chain of Mitogen-activated protein kinase 7 (Homo sapiens) (Q13164 whole entry, looked up, the tested form may be a part): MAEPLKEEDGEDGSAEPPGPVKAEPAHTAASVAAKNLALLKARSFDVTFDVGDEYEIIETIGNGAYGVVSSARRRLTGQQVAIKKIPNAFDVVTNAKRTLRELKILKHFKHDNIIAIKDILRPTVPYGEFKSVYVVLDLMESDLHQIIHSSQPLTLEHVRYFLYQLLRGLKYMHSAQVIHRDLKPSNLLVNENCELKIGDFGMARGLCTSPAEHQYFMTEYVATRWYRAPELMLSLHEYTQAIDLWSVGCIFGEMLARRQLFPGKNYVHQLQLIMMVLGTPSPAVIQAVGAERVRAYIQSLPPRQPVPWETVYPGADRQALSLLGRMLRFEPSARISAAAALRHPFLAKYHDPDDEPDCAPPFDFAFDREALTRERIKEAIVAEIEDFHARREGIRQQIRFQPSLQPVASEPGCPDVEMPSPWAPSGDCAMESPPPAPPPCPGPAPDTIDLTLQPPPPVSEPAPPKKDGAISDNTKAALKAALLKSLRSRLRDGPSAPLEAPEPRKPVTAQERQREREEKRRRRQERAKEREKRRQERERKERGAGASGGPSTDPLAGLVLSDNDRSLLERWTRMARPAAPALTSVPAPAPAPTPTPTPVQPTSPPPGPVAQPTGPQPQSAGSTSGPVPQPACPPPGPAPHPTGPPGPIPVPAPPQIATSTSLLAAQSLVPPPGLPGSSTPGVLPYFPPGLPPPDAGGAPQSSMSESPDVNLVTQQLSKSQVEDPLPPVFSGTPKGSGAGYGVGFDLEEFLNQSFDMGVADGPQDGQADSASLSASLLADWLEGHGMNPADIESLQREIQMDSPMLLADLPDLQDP

[11] = galactose survival enhancers in mitochondrial complex I cybrids – cell-based, galactose medium, ATP luminescence, primary screen (AID 1645843;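 active = z-score of at least 1.8 in each of two replicates, scored against plate mean and spread of sample wells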;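 also: positive z means more ATP and so rescue of galactose-driven cybrid death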); conditions: complex I mutant cybrid cells, 72 h, stronger effect = higher value
F380Y = assay: BK channel mutant inhibitors and activators – cell-based, U2OS BacMam, thallium flux, beta subunits, selectivity assay, profiling panel (AID 1259406;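 active = thallium flux through the channel raised or lowered by more than 3 SD from vehicle-only wells, actives on both sides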;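 also: initial slope of Thallos dye fluorescence rise after thallium is added; log ratio against the mean of 0.3% DMSO vehicle wells on the same plate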); conditions: U2OS BacMam BK variants, at 30 µM
F380Y/beta1 = assay: as above; conditions: U2OS BacMam BK variants, at 30 µM
F380Y/beta2Delta = assay: as above; conditions: U2OS BacMam BK variants, at 30 µM
[12] = target: Calcium-activated potassium channel subunit alpha-1 (Homo sapiens) + Leucine-rich repeat-containing protein 26 (Homo sapiens) (UniProt Q12791+Q2I0M4); assay: as above; conditions: U2OS BacMam BK variants, F380Y/Slo1WT/gamma1, at 30 µM
Chain of Calcium-activated potassium channel subunit alpha-1 (Homo sapiens) + Leucine-rich repeat-containing protein 26 (Homo sapiens) (Q2I0M4 whole entry, looked up, one chain of several): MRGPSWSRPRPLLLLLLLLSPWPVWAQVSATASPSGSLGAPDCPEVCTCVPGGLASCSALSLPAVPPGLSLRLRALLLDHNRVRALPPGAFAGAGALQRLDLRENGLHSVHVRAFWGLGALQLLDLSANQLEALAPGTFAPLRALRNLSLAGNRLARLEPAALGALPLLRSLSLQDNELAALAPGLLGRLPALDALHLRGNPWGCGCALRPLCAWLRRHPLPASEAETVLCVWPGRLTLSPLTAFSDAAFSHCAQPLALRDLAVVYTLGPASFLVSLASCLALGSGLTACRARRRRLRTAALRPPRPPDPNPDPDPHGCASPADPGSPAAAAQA

R275C = assay: as above; conditions: U2OS BacMam BK variants, at 30 µM
R275C/beta1 = assay: as above; conditions: U2OS BacMam BK variants, at 30 µM
R275C/beta2Delta = assay: as above; conditions: U2OS BacMam BK variants, at 30 µM
[13] = viability loss with induced miR-34 in A549 – imaging, A549 dox-inducible miR-34, nuclei and caspase counts, primary screen (AID 1347080;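 active = compounds whose cell count with miR-34 switched on is under 0.7 times the count with it off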); conditions: A549 miR-34 inducible, Hoechst nuclei count, 48 h
[14] = measured here: epithelial PC-3E GFP cell survival
[15] = measured here: mesenchymal TEM4-18 mCherry cell survival
[16] = MELAS cybrid survival, CellTiter-Glo 48 h, stronger effect = higher value
[17] = Rieske KO mouse fibroblast survival, CellTiter-Glo 72 h

CC(C)c1ccc2c(c1)CC[C@@]1(C)[C@](C)(C(N)=O)CCC[C@]21C
inactive: inhibition [1] 18%

CN(C)c1nc(N(C)C)nc(N(C)C)n1
0.98: normalised cell number [7, 14]
inactive: fluorescence ratio [2] 1.08 | inhibition [3] -2.27% | inhibition [4] 1.81% | fluorescence ratio [5] 0.99 | inhibition [1] 11.2% | mean signal [6] 270 | red/green cell ratio (normalised) [7] 1.11 | z-score [8, 16] -0.405 and 0.759 and 0.19 | viability ([9]; at 0.000305 µM, OCI-C5x cells, with rucaparib 10 µM, 100% = cells with rucaparib alone) 108% | viability ([9]; at 0.00122 µM, OCI-C5x cells, with rucaparib 10 µM, 100% = cells with rucaparib alone) 112% | viability ([9]; at 0.00122 µM, OCI-C5x cells, without rucaparib) 100% | viability ([9]; at 0.00488 µM, OCI-C5x cells, with rucaparib 10 µM, 100% = cells with rucaparib alone) 120% | viability ([9]; at 0.00488 µM, OCI-C5x cells, without rucaparib) 101% | viability ([9]; at 0.00488 µM, OCI-P5x cells, with rucaparib 20 µM, 100% = cells with rucaparib alone) 101% | viability ([9]; at 0.0195 µM, OCI-C5x cells, with rucaparib 10 µM, 100% = cells with rucaparib alone) 113% | viability ([9]; at 0.0195 µM, OCI-C5x cells, without rucaparib) 100% | viability ([9]; at 0.0195 µM, OCI-P5x cells, with rucaparib 20 µM, 100% = cells with rucaparib alone) 102% | viability ([9]; at 0.0781 µM, OCI-C5x cells, with rucaparib 10 µM, 100% = cells with rucaparib alone) 110% | viability ([9]; at 0.0781 µM, OCI-C5x cells, without rucaparib) 101% | viability ([9]; at 0.0781 µM, OCI-P5x cells, with rucaparib 20 µM, 100% = cells with rucaparib alone) 103% | viability ([9]; at 0.0781 µM, OCI-P5x cells, without rucaparib) 106% | viability ([9]; at 0.313 µM, OCI-C5x cells, with rucaparib 10 µM, 100% = cells with rucaparib alone) 107% | viability ([9]; at 0.313 µM, OCI-C5x cells, without rucaparib) 108% | viability ([9]; at 0.313 µM, OCI-P5x cells, with rucaparib 20 µM, 100% = cells with rucaparib alone) 108% | viability ([9]; at 5 µM, OCI-C5x cells, with rucaparib 10 µM, 100% = cells with rucaparib alone) 109% | viability ([9]; at 5 µM, OCI-P5x cells, with rucaparib 20 µM, 100% = cells with rucaparib alone) 107% | luciferase signal [10] 40 AU | z-score [11] 0.975 and 0.76 and 0.825 | log fold change Tl+ flux (F380Y) 0.0102 | log fold change Tl+ flux (F380Y/beta1) 0.0385 | log fold change Tl+ flux (F380Y/beta2Delta) 0.00703 | log fold change Tl+ flux [12] 0.0168 | log fold change Tl+ flux (R275C) -0.00384 | log fold change Tl+ flux (R275C/beta1) -0.054 | log fold change Tl+ flux (R275C/beta2Delta) -0.0096
1.08: normalised cell number [7, 15]
active: viability ([9]; at 0.000305 µM, OCI-C5x cells, without rucaparib) 98.3% | viability ([9]; at 0.000305 µM, OCI-P5x cells, with rucaparib 20 µM, 100% = cells with rucaparib alone) 95.7% | viability ([9]; at 0.000305 µM, OCI-P5x cells, without rucaparib) 87% | viability ([9]; at 0.00122 µM, OCI-P5x cells, with rucaparib 20 µM, 100% = cells with rucaparib alone) 95.8% | viability ([9]; at 0.00122 µM, OCI-P5x cells, without rucaparib) 89% | viability ([9]; at 0.00488 µM, OCI-P5x cells, without rucaparib) 92.4% | viability ([9]; at 0.0195 µM, OCI-P5x cells, without rucaparib) 96.6% | viability ([9]; at 0.313 µM, OCI-P5x cells, without rucaparib) 99.9% | viability ([9]; at 1.25 µM, OCI-C5x cells, with rucaparib 10 µM, 100% = cells with rucaparib alone) 96.8% | viability ([9]; at 1.25 µM, OCI-C5x cells, without rucaparib) 67.8% | viability ([9]; at 1.25 µM, OCI-P5x cells, with rucaparib 20 µM, 100% = cells with rucaparib alone) 78.5% | viability ([9]; at 1.25 µM, OCI-P5x cells, without rucaparib) 28.8% | viability ([9]; at 5 µM, OCI-C5x cells, without rucaparib) 97.9% | viability ([9]; at 5 µM, OCI-P5x cells, without rucaparib) 98.6%
0.906 and 0.36 and 0.155: z-score [8, 17]

CNCCC(Oc1ccc(C(F)(F)F)cc1)c1ccccc1 (configuration not stated)
1.15: normalised cell number [7, 15]
1.16: normalised cell number [7, 14]
-2.64 and 0.201 and 0.197: z-score [8, 17]
active: log fold change Tl+ flux (F380Y) 0.129 | log fold change Tl+ flux (F380Y/beta1) 0.157 | log fold change Tl+ flux (F380Y/beta2Delta) 0.189 | log fold change Tl+ flux (R275C/beta1) 0.297
inactive: fluorescence ratio [2] 1.04 | inhibition [3] -2.27% | inhibition [4] -2.76% | fluorescence ratio [5] 1.03 | inhibition [1] 19% | mean signal [6] 190 | red/green cell ratio (normalised) [7] 1 | z-score [8, 16] 1.26 and -0.395 and -0.285 | log fold change Tl+ flux [12] 0.0464 | log fold change Tl+ flux (R275C) -0.0214 | log fold change Tl+ flux (R275C/beta2Delta) 0.0608

CC(C)CCCC(C)C1CCC2C3C(=O)C=C4C[C@@H](O)CCC4(C)C3CCC12C (some centres not stated)
inactive: inhibition [1] 12.2%

Nc1ncnc2c1ncn2[C@@H]1O[C@H](CO)[C@@H](O)[C@@H]1O
10300 and 12000 and 9720: cell count ([13]; measured here: total cells without miR-34 induction)
0.95: normalised cell number [7, 15]
inactive: fluorescence ratio [2] 1 | inhibition [3] -4.09% | inhibition [4] -1.24% | fluorescence ratio [5] 1 | inhibition [1] -15.7% | mean signal [6] 237 | red/green cell ratio (normalised) [7] 0.96 | fold change ([13]; stronger effect = lower value, cell number ratio, induced over uninduced) 0.95 and 0.835 and 0.86 | z-score [8, 16] -2.73 and -2.26 | luciferase signal [10] 160 AU | z-score [11] -1.35 and 1.67 | log fold change Tl+ flux (F380Y) -0.000678 | log fold change Tl+ flux (F380Y/beta1) 0.0507 | log fold change Tl+ flux (F380Y/beta2Delta) 0.00163 | log fold change Tl+ flux [12] 0.0271 | log fold change Tl+ flux (R275C) 0.00664 | log fold change Tl+ flux (R275C/beta1) -0.0305 | log fold change Tl+ flux (R275C/beta2Delta) -0.0267
9780 and 10000 and 8360: cell count ([13]; measured here: total cells with miR-34 induction, stronger effect = lower value)
2.09 and 4.39 and 1.09: fold change ([13]; measured here: relative caspase fold change +Dox/-Dox)
0.99: normalised cell number [7, 14]
0.559 and 1.92: z-score [8, 17]

C[C@@H]1O[C@@H](O[C@H]2[C@H](O[C@H]3CC[C@@]4(C)[C@@H](CC[C@]5(C)[C@@H]4CC=C4[C@@H]6CC(C)(C)CC[C@]6(C(=O)O[C@@H]6O[C@H](CO[C@@H]7O[C@H](CO)[C@@H](O[C@@H]8O[C@@H](C)[C@H](O)[C@@H](O)[C@H]8O)[C@H](O)[C@H]7O)[C@@H](O)[C@H](O)[C@H]6O)CC[C@]45C)[C@]3(C)CO)OC[C@H](O)[C@@H]2O)[C@H](O)[C@H](O)[C@H]1O
inactive: inhibition [1] 5.65%
